Compound activity from PubChem BioAssay.
KB-3-1 cytotox – kills parental KB-3-1 adenocarcinoma cells. KB-3-1 viability, CellTiter-Glo ATP luminescence, 72 h. 400,000 tested, 1.4% active. AID 1347075. Potency, µM (series often up to 46.1 µM), usual class: cytotoxic; also: % is scaled to controls: 0 for no effect and ±100 for the full control effect; nearly all actives have a fitted effect of over 60% in size
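Cells are dispensed, compounds pinned in, plates held at 37 °C for 72 h, then CellTiter-Glo is added and luminescence read after 10 minutes. Cell line: parental KB-3-1 in phenol-red-free DMEM, 10% FBS.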
SW480 rereplic – DNA re-replication induction in SW480 cells | Potency, µM (titrated, usually from 46.1 µM), without a hit: at the highest dose re-replication activation, hits mostly activators | SW480 DNA re-replication, Hoechst DNA content imaging, 48 h | AID 624297 | 340,000 tested, 1.8% active; also: % of control where 0% means no effect; nearly all actives have a fitted effect of over 55% in size
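Compounds, transferred as 23 nL by pin tool, were incubated with cells for 48 hr; DNA content per nucleus was then quantified by Hoechst staining and fluorescence plate imaging.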
VP16 counter – counter-screen for ROR gamma inhibitors: Gal4-VP16 reporter; Drosophila S2 Gal4-VP16 UAS-luciferase, luminescence, 20 h; Potency, µM (doses to about 53.6 µM), inactives show at the highest dose activity, negative = inhibition, usual class: inhibitors; 310,000 tested, 3.5% active; AID 2546;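 also: Gal4-VP16 expression switched on by copper sulfate through the metallothionein promoter; % is scaled to controls: 0 for no effect and ±100 for the full control effect; nearly all actives have a fitted effect of over 50% in size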
MCF10A rerep – DNA re-replication induction in MCF 10a cells | Potency, µM (doses to about 46.1 µM), without a hit: top-dose activity, positive = re-replication, hits mostly activators | MCF 10A DNA re-replication, Hoechst nuclear intensity, 48 h | 350,000 tested, 2.9% active; also: % of control where 0% means no effect; nearly all actives have a fitted effect of over 50% in size
KB-V1 cytotox – KB-V1 MDR subline cytotoxicity; KB-V1 MDR cells viability, CellTiter-Glo, 72 h; Potency, µM (titrated, usually from 46.1 µM), hits mostly cytotoxic; 400,000 tested, 3.4% active; AID 1347076; also: % is scaled to controls: 0 for no effect and ±100 for the full control effect; nearly all actives have a fitted effect of over 60% in size
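Drug-selected KB-V1 cells, grown in DMEM lacking phenol red with 10% FBS, receive compound titrations; after three days at 37 degrees C, surviving cell ATP is quantified by CellTiter-Glo luminescence and responses normalized and curve-fitted.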
RORgamma inh – blocks mouse ROR gamma transcriptional activity; Potency, µM (doses to about 53.6 µM), inactives show at the top dose activity change, negative = inhibition, hits mostly inhibitors; 310,000 tested, 5.4% active; AID 2551; P51450; Drosophila S2 Gal4-RORgamma UAS-luciferase reporter, 20 h; also: % is scaled to controls: 0 for no effect and ±100 for the full control effect; nearly all actives have a fitted effect of over 60% in size
Target sequence (P51450 whole entry, looked up, the tested form may be a part): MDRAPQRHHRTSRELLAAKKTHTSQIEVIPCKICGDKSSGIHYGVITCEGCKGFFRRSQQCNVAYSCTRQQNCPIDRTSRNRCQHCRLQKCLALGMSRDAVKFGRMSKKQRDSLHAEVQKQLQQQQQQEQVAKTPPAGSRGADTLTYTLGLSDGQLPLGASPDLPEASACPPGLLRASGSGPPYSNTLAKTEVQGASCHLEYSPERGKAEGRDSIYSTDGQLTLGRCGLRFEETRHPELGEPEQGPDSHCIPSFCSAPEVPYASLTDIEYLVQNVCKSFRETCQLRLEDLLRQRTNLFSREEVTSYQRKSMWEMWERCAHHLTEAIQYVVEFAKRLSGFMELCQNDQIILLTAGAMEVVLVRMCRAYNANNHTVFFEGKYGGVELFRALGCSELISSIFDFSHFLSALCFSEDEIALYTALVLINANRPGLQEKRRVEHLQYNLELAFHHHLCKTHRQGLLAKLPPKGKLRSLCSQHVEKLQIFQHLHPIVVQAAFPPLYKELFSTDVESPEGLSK
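Luciferase reporter read in Schneider cells carrying Gal4-RORγ (mouse) and UAS-Photinus luciferase; cells given compound 1 h before 700 uM copper sulfate induction, then incubated 20 h at ambient temperature.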
Active calls of the source: *; i = inactive; ? = inconclusive; . = no result given; ! = not confirmed by another sample; [ ] = remark or other dose. Sampled rows, rich in hits. Any-hit rate of the full collection: about 10%. Calls follow the shape of the dose curve; as a rule, active = well fitted curve in the direction sought with a large enough effect; inconclusive = small, poorly fitted or top-dose-only effect, or another doubt; inactive = no such curve, though single readings can be large; an effect the other way counts as inactive or inconclusive. Potency is read from the fitted curve at half-maximal effect.

SMILES	KB-3-1 cytotox	SW480 rereplic	VP16 counter	MCF10A rerep	KB-V1 cytotox	RORgamma inh
O=C(CSc1nc2cc(Cl)ccc2s1)NC1CCCc2ccccc21 (centres undefined)	i	-4%	8%	?	16µM*	-2%
Cc1cc(C)nc(NC(=NCCc2c[nH]c3ccccc23)NC(=O)Nc2ccccc2)n1	i	?	-27%	26µM*	i	-2%
O=C(/C=C/c1c(F)cccc1Cl)Nc1ccncc1	i	0%	-11%	?	i	25%
CCc1ccc(O)c(N=Cc2ccccc2O)c1	i	?	-28%	?	i	13µM*
O=C(N/N=C/c1cn(-c2ccccc2)nc1-c1cccs1)c1ccncc1	i	24%	2.2µM*	0%	i	1.3µM*
Cc1ccc(C(=O)NCC(=O)OCC(=O)c2cccc3ccccc23)cc1	i	.	.	.	i	.
Cc1cc(Cl)ccc1NC(=S)N1CCN(Cc2ccc3c(c2)OCO3)CC1	i	?	?	12%	i	?
Cc1ccc(S(=O)(=O)N(C)C[C@@H]2Oc3ccc(NC(=O)CCC(F)(F)F)cc3CC(=O)N([C@@H](C)CO)C[C@@H]2C)cc1	?	3.7µM*	.	3.7µM*	i	.
O=C(NC(=S)N1CCCCCC1)c1ccccc1	i	-8%	1.8µM*	-29%	i	1.4µM*
Clc1cccc(Cl)c1Cn1cnc(=NCc2ccco2)c2[nH]cnc21	i	9%	?	?	8.2µM*	18µM*
CC(C)c1cccc(C(C)C)c1NC(=O)CCl	?	22%	3%	0%	?	3%
Cc1ccc(C(=O)c2c(N)c(C(=O)Nc3ccccc3Cl)c3ccccn23)cc1	i	.	.	.	i	.
NC(=O)C(=O)N/N=C/c1c2ccccc2cc2ccccc12	i	?	-1%	23µM*	i	?
CCOC(=O)C1=C(Cc2ccc(F)cc2)C(=O)c2ccccc2C1=O	i	16%	-26%	?	i	14µM*
CCCC(=O)N/C(N)=N/c1nc(C)c2cc(C)ccc2n1	18µM*	-1%	1%	10%	i	-21%
O=S(=O)(Nc1nc2ccccc2nc1Cl)c1ccc2ccccc2c1	i	3%	-20%	23µM*	?	?
COc1ccccc1C(=O)NC(=S)Nc1ccccc1N1CCCC1	.	.	?	.	.	10µM*
Cc1ccccc1-c1noc(-c2ccc(N3CCC(C)CC3)c([N+](=O)[O-])c2)n1	i	.	.	.	i	.
CC1=NN(C(=S)Nc2ccccc2)C(c2ccccc2)C1 (centres undefined)	i	-1%	?	-4%	i	13µM*
O=C(N/N=C/c1ccc([N+](=O)[O-])s1)c1ccccc1	?	-1%	1.3µM*	1%	i	0.79µM*
COc1ccc(C(=O)NCC(=O)OCC(=O)c2ccc3ccccc3c2)cc1	i	.	.	.	i	.
Cc1cccc(OC(=O)CSc2nnc(-c3cccs3)o2)c1C	i	.	.	.	i	.
N#CC1=C(N)Oc2n[nH]c(-c3ccccc3)c2C1c1cccnc1 (centres undefined)	i	-2%	6%	5%	i	2%
COCCn1c(=O)c(-c2ccc(Cl)cc2)nc2cnc(OCc3ccccc3)nc21	.	.	3%	.	.	-21%
CCN1CC=C2C(C1)C(c1ccc(Cl)s1)C(C#N)=C(N)C2(C#N)C#N (centres undefined)	i	-2%	4%	4%	15µM*	12%
SMILES	KB-3-1 cytotox	SW480 rereplic	VP16 counter	MCF10A rerep	KB-V1 cytotox	RORgamma inh
COc1cc(C)ccc1S(=O)(=O)NC(=O)C1(C)CCN1C(=O)C1(c2ccc(Cl)cc2)CCC1 (centres undefined)	i	.	.	.	i	.
Cc1ccccc1CN1N=C(/C=C/c2ccccc2)CCC1=O	i	-1%	3%	0%	?	35%
Clc1ccccc1/C=N/c1cc(-c2ccccc2)nn1-c1ccccc1	i	4%	4%	-1%	i	4%
CCOC(=O)CC(NC(=O)c1ccco1)c1ccc(OC)cc1 (centres undefined)	i	4%	5%	0%	23µM*	2%
Cc1ccc(C(=O)Nc2nc(-c3ccccn3)cs2)s1	i	-4%	.	18%	i	.
CCCCNC(=O)CCC(=O)Nc1ncc(-c2ccc(C)cc2)n1C	i	-5%	4µM*	10%	i	2µM*
CC1C(c2ccccc2)=Nn2c(=O)n(-c3ccccc3)c(=O)n21 (centres undefined)	i	.	.	.	?	.
Cc1ccc(-c2cc(C(F)(F)F)n3nc(C(=O)NCCCn4ccnc4)cc3n2)cc1C	i	?	-7%	15µM*	i	-6%
O=C(Nc1ccc(N2CCOCC2)cc1)c1c(F)cccc1Cl	i	1%	-3%[10 µM]	-4%	i	11%
COc1cccc(CNC(=O)[C@@H]2CCCN2C(=O)[C@H]2CCCCN2S(=O)(=O)c2ccc(OC)c(C)c2)c1	i	.	.	.	?	.
Cc1cc(/C=C/c2nc3ccccc3s2)ccc1N(C)C	i	.	.	.	i	.
CCSCc1nc2ccccn2c1Br	i	-3%	5%	13%	i	-8%
O=C(NCCOCCn1c(=O)oc2ccccc21)Nc1ccc(Cl)cc1	i	.	.	.	i	.
COC(=O)[C@H](CC(C)C)NC(=O)CC[C@H]1O[C@@H](n2ccc(=O)[nH]c2=O)[C@H](O)[C@@H]1O	i	.	.	.	i	.
O=c1[nH]c2c(-c3nc(-c4ccc(F)cc4)cs3)c(O)cn2c2ccc(Br)cc12	i	.	.	.	i	.
CC1CCN(c2oc(-c3ccc(COc4ccccc4)o3)nc2C#N)CC1	i	.	.	.	i	.
CC(=O)Nc1nc(-c2ccc([N+](=O)[O-])cc2)cs1	i	-42%	-3%	0%	i	?
CC(Cc1ccc(O)c(O)c1)C(C)Cc1ccc(O)c(O)c1 (centres undefined)	i	0.37µM*!	0%	?	i	0%
CCc1cccc(NC(=S)N(CCN(C)C)C(C)c2ccncc2)c1 (centres undefined)	i	-33%	-2%	-1%	?	14µM*
Cc1ccc(Cl)cc1N1CCN(C(=O)Cc2csc(Nc3nc(=S)[nH]c4ccccc34)n2)CC1	i	13%	3.5µM*	?	?	0.63µM*
c1c2c(cc3sc(N4CCCCC4)nc13)OCO2	9.2µM*	-2%	11µM*	9%	?	10µM*
